Measured values from ChEMBL document CHEMBL1157539, “Thousands of chemical starting points for antimalarial lead identification” (Nature, 2010).

Assays:
Format in all cases: functional
Plasmodium falciparum [1] = test: GSK_TCMDC: Inhibition of Plasmodium falciparum 3D7 in whole red blood cells, using parasite LDH activity as an index of growth. Test compounds present at 2uM
Plasmodium falciparum [2] = test: GSK_TCMDC: Inhibition of Plasmodium falciparum Dd2 in whole red blood cells, using parasite LDH activity as an index of growth. Test compounds present at 2uM
HepG2 = test: GSK_TCMDC: Percent inhibition of human HepG2 cell line. Test compounds present at 10uM.

## Cc1ccc(Nc2nc(C)cc(NC3CC3)n2)cc1
Plasmodium falciparum [1]
  Inhibition: 97%
Plasmodium falciparum [2]
  Inhibition: 15%
HepG2
  Inhibition: 0%

## CCCCCc1cc(OC(C)=O)c2c(c1)OC(C)(C)C=C2C1=CCN(Cc2ccccc2)CC1.O=C(O)/C=C/C(=O)O
Plasmodium falciparum [1]
  Inhibition: 97%
Plasmodium falciparum [2]
  Inhibition: 88%
HepG2
  Inhibition: 14%

## c1ccc(COc2ccc(COc3ccc(Cn4ccnc4)cc3)cc2)cc1
Plasmodium falciparum [1]
  Inhibition: 86%
Plasmodium falciparum [2]
  Inhibition: 45%
HepG2
  Inhibition: 9%

## COc1ccc(NC(=O)/C=C/c2ccc(Cl)c(C(F)(F)F)c2)cc1OCCN(C(C)C)C(C)C.O=C(O)C(F)(F)F
Plasmodium falciparum [1]
  Inhibition: 95%
Plasmodium falciparum [2]
  Inhibition: 28%
HepG2
  Inhibition: 18%

## CCN(CC)CCN(CCCc1ccc(-c2ccc(C(F)(F)F)cc2)cc1)C(=O)Cn1c(CCc2cccc(F)c2F)nc(=O)c2c1CCC2.O=C(O)C(O)C(O)C(=O)O
Plasmodium falciparum [1]
  Inhibition: 92%
Plasmodium falciparum [2]
  Inhibition: 27%
HepG2
  Inhibition: 38%

## c1ccc(-c2[nH]c3ccccc3c2CN2CCC(N3CCCCC3)CC2)nc1
Plasmodium falciparum [1]
  Inhibition: 100%
Plasmodium falciparum [2]
  Inhibition: 82%
HepG2
  Inhibition: 13%

## COc1ccc(-c2csc(C(=O)NC3CCC(N4CCC(c5ccccc5C)CC4)CC3)c2)cc1 (stereo not drawn)
Plasmodium falciparum [1]
  Inhibition: 100%
Plasmodium falciparum [2]
  Inhibition: 99%
HepG2
  Inhibition: 64%

## Br.COc1nc(-n2ccc(=N)cc2)nc2ccccc12
Plasmodium falciparum [1]
  Inhibition: 90%
Plasmodium falciparum [2]
  Inhibition: 45%
HepG2
  Inhibition: 15%

## CCOc1ncccc1CN1CCC(N2CCc3cc(NC(=O)c4ccco4)ccc32)C1 (stereo not drawn)
Plasmodium falciparum [1]
  Inhibition: 90%
Plasmodium falciparum [2]
  Inhibition: 94%
HepG2
  Inhibition: 3%

## Cc1cccc(CNc2nc(C)cc(N[C@@H](Cc3ccccc3)C(=O)NCc3cccc(F)c3)n2)c1.O=C(O)C(F)(F)F
Plasmodium falciparum [1]
  Inhibition: 100%
Plasmodium falciparum [2]
  Inhibition: 82%
HepG2
  Inhibition: 39%

## O=C(c1ccc(-c2ccc(-c3nc4cc(C(F)(F)F)ccc4[nH]3)s2)cc1)N1CCCCC1CN1CCC(O)C1 (stereo not drawn)
Plasmodium falciparum [1]
  Inhibition: 92%
Plasmodium falciparum [2]
  Inhibition: 80%
HepG2
  Inhibition: 90%

## O=C(C=Cc1ccc(-c2nc3ccccc3[nH]2)cc1)NC1CCN(Cc2ccccc2)CC1
Plasmodium falciparum [1]
  Inhibition: 99%
Plasmodium falciparum [2]
  Inhibition: 88%
HepG2
  Inhibition: 15%

## O=[N+]([O-])c1ccc2nccnc2c1
Plasmodium falciparum [1]
  Inhibition: 97%
Plasmodium falciparum [2]
  Inhibition: 0%
HepG2
  Inhibition: 0%

## CCOc1ccc2c(c1)C(C)(c1ccc3c(c1)C(C)CC(C)(C)N3)CC(C)(C)N2 (stereo not drawn)
Plasmodium falciparum [1]
  Inhibition: 94%
Plasmodium falciparum [2]
  Inhibition: 3%
HepG2
  Inhibition: 5%

## COc1ccccc1C1CC(c2ccc(Br)cc2)=NN1C(=O)c1ccccc1 (stereo not drawn)
Plasmodium falciparum [1]
  Inhibition: 85%
Plasmodium falciparum [2]
  Inhibition: 59%
HepG2
  Inhibition: 12%

## C[C@@]12C[C@@H](Nc3nc(NCCc4ccc(O)cc4)nc(N4CCNCC4)n3)C[C@@H](C1)c1cccc(Cl)c1O2.O=C(O)C(F)(F)F
Plasmodium falciparum [1]
  Inhibition: 100%
Plasmodium falciparum [2]
  Inhibition: 47%
HepG2
  Inhibition: 92%

## Cl.N=C(N)c1ccc(Nc2nc(Nc3ccc(-c4ccccc4)cc3)ncc2[N+](=O)[O-])cc1
Plasmodium falciparum [1]
  Inhibition: 99%
Plasmodium falciparum [2]
  Inhibition: 35%
HepG2
  Inhibition: 11%

## N=C(N)Nc1nc(-c2cccc(NC(=O)CCCCCCCON3C(N)=NC(N)=NC34CCCCC4)c2)cs1
Plasmodium falciparum [1]
  Inhibition: 96%
Plasmodium falciparum [2]
  Inhibition: 89%
HepG2
  Inhibition: 1%

## O=C(/C=C/c1ccc(Cl)c(Cl)c1)NCCCCCN1CCCC(C(=O)Nc2ccc(Cl)c(Cl)c2)C1 (stereo not drawn)
Plasmodium falciparum [1]
  Inhibition: 100%
Plasmodium falciparum [2]
  Inhibition: 11%
HepG2
  Inhibition: 53%

## Cc1cc(OCCCN2CCCCC2C)ccc1NC(=O)COc1ccc(Cl)cc1C(=O)c1cc(Cl)cc(C#N)c1 (stereo not drawn)
Plasmodium falciparum [1]
  Inhibition: 91%
Plasmodium falciparum [2]
  Inhibition: 14%
HepG2
  Inhibition: 23%

## CCN(CC)CCN(Cc1ccc(-c2ccc(C(F)(F)F)cc2)cc1)C(=O)Cn1c(CCc2ccc(F)cc2)nc(=O)c2ccccc21.O=C(O)C(O)C(O)C(=O)O
Plasmodium falciparum [1]
  Inhibition: 97%
Plasmodium falciparum [2]
  Inhibition: 58%
HepG2
  Inhibition: 42%

## Cc1nc(C)c(-c2ccc(C(F)(F)F)cc2)c(O)c1Br
Plasmodium falciparum [1]
  Inhibition: 98%
Plasmodium falciparum [2]
  Inhibition: 96%
HepG2
  Inhibition: 0%

## CC(C)C(C(=O)Nc1ccc2c(c1)OCO2)c1ccc(Cl)cc1 (stereo not drawn)
Plasmodium falciparum [1]
  Inhibition: 98%
Plasmodium falciparum [2]
  Inhibition: 89%
HepG2
  Inhibition: 25%

## Cc1cc(=O)oc2c1ccc1oc(C(O)c3ccc(Cl)cc3)c(C)c12 (stereo not drawn)
Plasmodium falciparum [1]
  Inhibition: 95%
Plasmodium falciparum [2]
  Inhibition: 96%
HepG2
  Inhibition: 0%

## Cc1noc(C)c1-c1ccc2c(Nc3ccccc3C(C)(C)C)c(C(=O)NCc3ccc4c(c3)OCO4)cnc2c1.Cl
Plasmodium falciparum [1]
  Inhibition: 96%
Plasmodium falciparum [2]
  Inhibition: 88%
HepG2
  Inhibition: 37%

## CC(C)CN1CCCN(Cc2cccc(NC(=O)c3ccc(Cl)c(Cl)c3)c2)CC1.O=C(O)C(F)(F)F
Plasmodium falciparum [1]
  Inhibition: 91%
Plasmodium falciparum [2]
  Inhibition: 9%
HepG2
  Inhibition: 10%

## CC(C)CNCc1ccc(-c2cccc(CN(CCN(C)C)C(=O)NCCc3ccccc3)c2)cc1.O=C(O)C(F)(F)F
Plasmodium falciparum [1]
  Inhibition: 91%
Plasmodium falciparum [2]
  Inhibition: 37%
HepG2
  Inhibition: 33%

## Cc1cccc2nc(-c3ccc(-c4ccc(CN5CCC(CO)CC5)cc4)s3)[nH]c12.O=C(O)C(F)(F)F
Plasmodium falciparum [1]
  Inhibition: 100%
Plasmodium falciparum [2]
  Inhibition: 82%
HepG2
  Inhibition: 15%

## CCCC(C)C(=O)N1CCOC(COCc2cccc(C(F)(F)F)c2)(c2ccc(Cl)cc2)C1 (stereo not drawn)
Plasmodium falciparum [1]
  Inhibition: 97%
Plasmodium falciparum [2]
  Inhibition: 91%
HepG2
  Inhibition: 2%

## Cc1c[nH]c(CCNC(=O)c2cc(-c3ccc(Cl)cc3)cs2)n1
Plasmodium falciparum [1]
  Inhibition: 100%
Plasmodium falciparum [2]
  Inhibition: 7%
HepG2
  Inhibition: 12%

## COCCOc1ccc(Nc2nccc(-c3c(-c4cccc(NC(=O)c5c(F)cccc5F)c4)nn4ccccc34)n2)cc1F
Plasmodium falciparum [1]
  Inhibition: 90%
Plasmodium falciparum [2]
  Inhibition: 60%
HepG2
  Inhibition: 62%
